# Measured values reported in paper PMC7862700, “An all-to-all approach to the identification of sequence-specific readers for epigenetic DNA modifications on cytosine”.
# Key:
# Experiment in all cases: DAPPL (digital affinity profiling via proximity ligation, sequencing); 10 mM Tris-HCl pH 7.5, 50 mM NaCl, 1 mM DTT, 4% glycerol, room temperature, 30 min; GST-TFs on glutathione beads, 16-mer random dsDNA library, 0.1% formaldehyde crosslink after washing; high values mean tight binding
# FEV = biological target: T1, FEV (Homo sapiens, UniProt Q99581 1-238); conditions: protein: recombinant; tags: N-terminal GST; dsDNA, one strand shown
# T1 sequence: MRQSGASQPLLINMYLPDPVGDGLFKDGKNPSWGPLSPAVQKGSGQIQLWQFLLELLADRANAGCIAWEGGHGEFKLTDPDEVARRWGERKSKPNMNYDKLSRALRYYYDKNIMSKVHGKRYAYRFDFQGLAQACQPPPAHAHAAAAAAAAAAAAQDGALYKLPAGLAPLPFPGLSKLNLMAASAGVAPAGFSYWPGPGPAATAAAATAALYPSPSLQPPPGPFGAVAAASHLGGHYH
# Summary of the method: (§1)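 The binding signal reported is, for every hexamer, its read frequency for a factor over its read frequency for the tag-only sample. Reads came from pools of yeast-expressed, GST-fused human transcription factors on glutathione beads, barcoded with DNA and mixed with that sample, which were incubated with 200 nmole of a random double-stranded 16-mer DNA library in Tris/NaCl/DTT/glycerol buffer at room temperature for 30 min. After washing, the pools were crosslinked with 0.1% formaldehyde, proximity-ligated with BsaI/T4 ligase for 1 h at 37 °C, PCR-amplified and sequenced on an Illumina NextSeq500.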
# ETV5 = ETV5 (Homo sapiens, UniProt P41161 1-510); conditions: protein: recombinant; tags: N-terminal GST; dsDNA, one strand shown
# Summary of the method: as §1
# HSF1 = HSF1 (Homo sapiens, UniProt Q00613 1-529); conditions: protein: recombinant; tags: N-terminal GST; chain copies: 3; dsDNA, one strand shown
# Summary of the method: as §1
# SPIC = biological target: T2, SPIC (Homo sapiens, UniProt Q8N5J4 1-248); conditions: protein: recombinant; tags: N-terminal GST; dsDNA, one strand shown
# T2 sequence: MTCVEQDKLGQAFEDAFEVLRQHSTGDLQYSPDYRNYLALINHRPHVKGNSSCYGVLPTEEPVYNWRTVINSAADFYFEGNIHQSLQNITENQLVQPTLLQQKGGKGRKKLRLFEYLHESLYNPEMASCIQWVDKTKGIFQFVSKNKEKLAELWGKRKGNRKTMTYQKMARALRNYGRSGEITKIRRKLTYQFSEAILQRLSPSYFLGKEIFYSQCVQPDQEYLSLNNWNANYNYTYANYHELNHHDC
# Summary of the method: as §1
# ELF4 = ELF4 (Homo sapiens, UniProt Q99607 1-663); conditions: protein: recombinant; tags: N-terminal GST; dsDNA, one strand shown
# Summary of the method: as §1
# ELK4 = biological target: T3, ELK4 (Homo sapiens, UniProt P28324-2 1-405); conditions: protein: recombinant; tags: N-terminal GST; dsDNA, one strand shown
# T3 sequence: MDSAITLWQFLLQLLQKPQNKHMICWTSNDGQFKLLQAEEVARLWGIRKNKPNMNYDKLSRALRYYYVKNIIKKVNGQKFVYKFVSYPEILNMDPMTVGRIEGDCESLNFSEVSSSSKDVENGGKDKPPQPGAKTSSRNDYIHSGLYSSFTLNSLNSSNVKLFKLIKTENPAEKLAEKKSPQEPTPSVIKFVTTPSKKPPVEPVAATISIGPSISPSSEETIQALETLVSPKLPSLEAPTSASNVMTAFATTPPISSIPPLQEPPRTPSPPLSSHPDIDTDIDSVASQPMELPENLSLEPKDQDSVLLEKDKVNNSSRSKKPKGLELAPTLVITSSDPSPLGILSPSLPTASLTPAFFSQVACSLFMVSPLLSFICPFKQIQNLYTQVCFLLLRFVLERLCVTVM
# Summary of the method: as §1
# ETV2 = biological target: T4, ETV2 (Homo sapiens, UniProt O00321 1-342); conditions: protein: recombinant; tags: N-terminal GST; dsDNA, one strand shown
# T4 sequence: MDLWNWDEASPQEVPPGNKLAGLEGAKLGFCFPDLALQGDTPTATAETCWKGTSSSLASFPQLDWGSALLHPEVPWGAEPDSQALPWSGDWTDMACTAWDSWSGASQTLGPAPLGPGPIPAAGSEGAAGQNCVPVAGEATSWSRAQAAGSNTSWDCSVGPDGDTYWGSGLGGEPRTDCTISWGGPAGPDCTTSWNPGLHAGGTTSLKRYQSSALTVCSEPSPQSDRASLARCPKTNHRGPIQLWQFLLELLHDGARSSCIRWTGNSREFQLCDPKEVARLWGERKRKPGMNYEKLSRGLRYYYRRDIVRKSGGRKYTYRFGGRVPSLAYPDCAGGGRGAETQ
# Summary of the method: as §1
# ELF3 = biological target: T5, ELF3 (Homo sapiens, UniProt P78545 1-371); conditions: protein: recombinant; tags: N-terminal GST; dsDNA, one strand shown
# T5 sequence: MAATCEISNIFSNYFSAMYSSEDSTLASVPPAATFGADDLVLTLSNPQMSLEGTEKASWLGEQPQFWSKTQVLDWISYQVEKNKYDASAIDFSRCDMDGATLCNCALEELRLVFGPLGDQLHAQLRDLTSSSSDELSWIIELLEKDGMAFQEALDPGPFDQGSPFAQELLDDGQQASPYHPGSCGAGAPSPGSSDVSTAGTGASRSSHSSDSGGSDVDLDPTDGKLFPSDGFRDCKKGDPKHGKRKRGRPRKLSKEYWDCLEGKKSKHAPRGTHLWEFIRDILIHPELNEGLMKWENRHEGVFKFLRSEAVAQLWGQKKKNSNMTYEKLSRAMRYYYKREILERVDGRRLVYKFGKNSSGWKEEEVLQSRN
# Summary of the method: as §1
# CRX = CRX (Homo sapiens, UniProt O43186 1-299); conditions: protein: recombinant; tags: N-terminal GST; dsDNA, one strand shown
# Summary of the method: as §1
# ETV1 = ETV1 (Homo sapiens, UniProt P50549 1-477); conditions: protein: recombinant; tags: N-terminal GST; dsDNA, one strand shown
# Summary of the method: as §1
# ERF = biological target: T6, ERF (Homo sapiens, UniProt P50548 1-548); conditions: protein: recombinant; tags: N-terminal GST; dsDNA, one strand shown
# T6 sequence: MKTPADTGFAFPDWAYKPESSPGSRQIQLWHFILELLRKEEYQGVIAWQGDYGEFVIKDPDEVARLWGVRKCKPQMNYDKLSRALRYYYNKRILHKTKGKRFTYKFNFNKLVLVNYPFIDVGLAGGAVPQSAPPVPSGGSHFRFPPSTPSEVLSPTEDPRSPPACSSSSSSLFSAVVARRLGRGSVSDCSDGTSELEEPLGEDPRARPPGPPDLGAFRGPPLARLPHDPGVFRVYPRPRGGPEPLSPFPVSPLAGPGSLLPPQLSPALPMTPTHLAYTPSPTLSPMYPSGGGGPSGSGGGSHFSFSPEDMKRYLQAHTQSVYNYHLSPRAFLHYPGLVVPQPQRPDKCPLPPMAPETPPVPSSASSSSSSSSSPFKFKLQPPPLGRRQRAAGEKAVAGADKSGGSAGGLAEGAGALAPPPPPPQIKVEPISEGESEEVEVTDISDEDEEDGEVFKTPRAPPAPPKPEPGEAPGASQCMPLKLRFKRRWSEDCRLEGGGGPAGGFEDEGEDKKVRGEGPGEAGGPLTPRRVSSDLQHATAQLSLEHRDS
# Summary of the method: as §1
# ETV3L = biological target: T7, ETV3L (Homo sapiens, UniProt Q6ZN32 1-361); conditions: protein: recombinant; tags: N-terminal GST; dsDNA, one strand shown
# T7 sequence: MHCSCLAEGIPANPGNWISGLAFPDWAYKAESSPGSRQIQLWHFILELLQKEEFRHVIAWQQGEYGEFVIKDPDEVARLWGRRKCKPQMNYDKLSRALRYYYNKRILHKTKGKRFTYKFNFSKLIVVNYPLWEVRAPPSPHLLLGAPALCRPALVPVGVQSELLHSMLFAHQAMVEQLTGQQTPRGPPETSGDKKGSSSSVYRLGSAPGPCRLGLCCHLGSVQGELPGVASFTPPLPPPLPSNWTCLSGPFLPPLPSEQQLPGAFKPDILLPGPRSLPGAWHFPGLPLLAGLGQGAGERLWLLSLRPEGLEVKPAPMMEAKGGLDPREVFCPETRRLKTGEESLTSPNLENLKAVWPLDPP
# Summary of the method: as §1
# ETS2 = biological target: T8, ETS2 (Homo sapiens, UniProt P15036 1-469); conditions: protein: recombinant; tags: N-terminal GST; dsDNA, one strand shown
# T8 sequence: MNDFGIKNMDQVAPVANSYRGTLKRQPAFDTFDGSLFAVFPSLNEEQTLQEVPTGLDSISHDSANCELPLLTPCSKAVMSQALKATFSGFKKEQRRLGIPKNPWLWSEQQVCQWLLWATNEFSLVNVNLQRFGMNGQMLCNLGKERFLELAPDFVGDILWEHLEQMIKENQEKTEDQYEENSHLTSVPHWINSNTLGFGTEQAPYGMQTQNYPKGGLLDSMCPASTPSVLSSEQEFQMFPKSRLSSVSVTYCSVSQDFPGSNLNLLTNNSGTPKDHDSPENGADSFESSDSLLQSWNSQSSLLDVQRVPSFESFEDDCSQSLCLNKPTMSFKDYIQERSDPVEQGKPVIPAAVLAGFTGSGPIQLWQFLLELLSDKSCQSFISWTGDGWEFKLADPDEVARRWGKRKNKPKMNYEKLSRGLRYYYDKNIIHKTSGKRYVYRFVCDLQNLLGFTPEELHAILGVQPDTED
# Summary of the method: as §1
# SPDEF = biological target: T9, SPDEF (Homo sapiens, UniProt O95238 1-335); conditions: protein: recombinant; tags: N-terminal GST; dsDNA, one strand shown
# T9 sequence: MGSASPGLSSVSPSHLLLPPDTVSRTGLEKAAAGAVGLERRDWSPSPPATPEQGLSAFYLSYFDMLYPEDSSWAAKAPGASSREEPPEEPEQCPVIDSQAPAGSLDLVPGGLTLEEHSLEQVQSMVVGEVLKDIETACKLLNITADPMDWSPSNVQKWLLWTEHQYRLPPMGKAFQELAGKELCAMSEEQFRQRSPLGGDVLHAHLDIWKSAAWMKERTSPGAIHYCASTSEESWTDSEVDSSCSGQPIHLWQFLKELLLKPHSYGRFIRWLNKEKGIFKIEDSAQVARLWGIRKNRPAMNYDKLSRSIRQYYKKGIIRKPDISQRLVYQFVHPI
# Summary of the method: as §1
# ETV7 = biological target: T10, ETV7 (Homo sapiens, UniProt Q9Y603 1-341); conditions: protein: recombinant; tags: N-terminal GST; dsDNA, one strand shown
# T10 sequence: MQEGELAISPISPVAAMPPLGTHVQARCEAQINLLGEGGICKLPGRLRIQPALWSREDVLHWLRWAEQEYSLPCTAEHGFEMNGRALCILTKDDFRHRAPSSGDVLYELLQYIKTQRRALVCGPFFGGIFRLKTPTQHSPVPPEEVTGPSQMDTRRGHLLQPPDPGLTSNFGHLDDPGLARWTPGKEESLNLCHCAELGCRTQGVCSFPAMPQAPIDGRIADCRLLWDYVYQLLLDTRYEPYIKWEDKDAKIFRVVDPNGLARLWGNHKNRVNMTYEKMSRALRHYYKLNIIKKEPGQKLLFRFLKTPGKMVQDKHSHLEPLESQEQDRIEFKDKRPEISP
# Summary of the method: as §1
# ELF5 = biological target: T11, ELF5 (Homo sapiens, UniProt Q9UKW6-2 1-255); conditions: protein: recombinant; tags: N-terminal GST; dsDNA, one strand shown
# T11 sequence: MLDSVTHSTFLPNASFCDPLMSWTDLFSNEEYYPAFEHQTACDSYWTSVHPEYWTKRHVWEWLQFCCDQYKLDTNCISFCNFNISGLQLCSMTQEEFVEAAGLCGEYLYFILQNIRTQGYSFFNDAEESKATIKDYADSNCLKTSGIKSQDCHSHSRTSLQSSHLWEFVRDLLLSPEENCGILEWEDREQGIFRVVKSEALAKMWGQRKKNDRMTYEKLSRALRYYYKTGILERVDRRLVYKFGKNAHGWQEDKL
# Summary of the method: as §1
# ETV3 = biological target: T12, ETV3 (Homo sapiens, UniProt P41162-2 1-143); conditions: protein: recombinant; tags: N-terminal GST; dsDNA, one strand shown
# T12 sequence: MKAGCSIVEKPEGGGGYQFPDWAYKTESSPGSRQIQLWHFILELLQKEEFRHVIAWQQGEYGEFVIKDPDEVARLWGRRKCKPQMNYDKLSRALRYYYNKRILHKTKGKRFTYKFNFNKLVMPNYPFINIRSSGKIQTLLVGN
# Summary of the method: as §1
# ETV6 = ETV6 (Homo sapiens, UniProt P41212 1-452); conditions: protein: recombinant; tags: N-terminal GST; dsDNA, one strand shown
# Summary of the method: as §1
# ETV1, sequence (P50549 whole entry): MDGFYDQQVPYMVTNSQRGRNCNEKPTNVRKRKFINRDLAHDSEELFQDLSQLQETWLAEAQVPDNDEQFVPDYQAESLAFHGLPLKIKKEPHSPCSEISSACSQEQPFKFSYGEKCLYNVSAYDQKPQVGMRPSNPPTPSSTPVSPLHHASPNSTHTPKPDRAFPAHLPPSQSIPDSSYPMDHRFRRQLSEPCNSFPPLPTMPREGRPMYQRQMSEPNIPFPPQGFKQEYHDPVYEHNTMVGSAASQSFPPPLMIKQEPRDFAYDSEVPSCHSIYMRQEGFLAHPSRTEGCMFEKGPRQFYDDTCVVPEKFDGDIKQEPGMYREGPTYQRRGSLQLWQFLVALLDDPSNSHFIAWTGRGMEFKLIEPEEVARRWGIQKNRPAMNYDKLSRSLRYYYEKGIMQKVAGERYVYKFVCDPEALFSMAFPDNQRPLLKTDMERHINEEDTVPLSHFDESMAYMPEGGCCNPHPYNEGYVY
# ETV5, sequence (P41161 whole entry): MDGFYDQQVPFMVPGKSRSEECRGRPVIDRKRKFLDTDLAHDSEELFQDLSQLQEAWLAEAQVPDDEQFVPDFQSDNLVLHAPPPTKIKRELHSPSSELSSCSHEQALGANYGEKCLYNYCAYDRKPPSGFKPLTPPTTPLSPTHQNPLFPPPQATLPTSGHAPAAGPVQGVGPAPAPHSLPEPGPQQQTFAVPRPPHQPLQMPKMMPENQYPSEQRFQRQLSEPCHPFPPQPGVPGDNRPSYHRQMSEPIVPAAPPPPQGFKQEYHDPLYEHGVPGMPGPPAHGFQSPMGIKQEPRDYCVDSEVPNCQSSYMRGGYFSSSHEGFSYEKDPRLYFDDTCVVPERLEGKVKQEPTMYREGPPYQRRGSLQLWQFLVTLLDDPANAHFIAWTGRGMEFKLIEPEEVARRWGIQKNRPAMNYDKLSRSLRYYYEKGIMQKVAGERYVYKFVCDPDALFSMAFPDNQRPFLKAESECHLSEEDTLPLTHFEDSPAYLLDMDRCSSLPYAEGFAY
# HSF1, sequence (Q00613 whole entry): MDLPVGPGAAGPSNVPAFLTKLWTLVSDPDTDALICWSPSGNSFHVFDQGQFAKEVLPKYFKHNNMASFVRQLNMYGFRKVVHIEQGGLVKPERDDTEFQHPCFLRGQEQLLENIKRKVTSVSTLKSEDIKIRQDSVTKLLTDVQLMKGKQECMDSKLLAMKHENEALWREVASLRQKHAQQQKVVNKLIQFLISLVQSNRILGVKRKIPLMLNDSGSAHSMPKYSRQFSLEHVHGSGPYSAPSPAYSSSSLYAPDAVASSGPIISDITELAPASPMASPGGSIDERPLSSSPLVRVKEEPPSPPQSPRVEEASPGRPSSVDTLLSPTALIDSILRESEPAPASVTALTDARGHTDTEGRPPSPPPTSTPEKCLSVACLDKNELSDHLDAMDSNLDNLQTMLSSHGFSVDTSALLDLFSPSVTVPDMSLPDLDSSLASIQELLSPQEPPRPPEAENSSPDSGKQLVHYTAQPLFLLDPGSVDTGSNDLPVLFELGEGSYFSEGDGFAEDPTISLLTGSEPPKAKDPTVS
# ETV6, sequence (P41212 whole entry): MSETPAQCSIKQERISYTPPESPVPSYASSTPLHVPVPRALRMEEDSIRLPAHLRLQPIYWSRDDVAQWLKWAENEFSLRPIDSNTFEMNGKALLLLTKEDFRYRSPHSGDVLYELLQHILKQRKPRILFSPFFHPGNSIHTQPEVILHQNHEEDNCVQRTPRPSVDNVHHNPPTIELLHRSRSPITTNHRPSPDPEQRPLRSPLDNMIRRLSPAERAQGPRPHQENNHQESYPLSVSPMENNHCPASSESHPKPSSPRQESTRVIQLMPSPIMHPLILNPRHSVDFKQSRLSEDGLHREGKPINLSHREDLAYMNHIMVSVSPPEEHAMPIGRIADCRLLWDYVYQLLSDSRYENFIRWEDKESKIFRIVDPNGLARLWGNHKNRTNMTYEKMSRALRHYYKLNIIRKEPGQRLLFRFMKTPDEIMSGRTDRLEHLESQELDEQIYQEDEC
# CRX, sequence (O43186 whole entry): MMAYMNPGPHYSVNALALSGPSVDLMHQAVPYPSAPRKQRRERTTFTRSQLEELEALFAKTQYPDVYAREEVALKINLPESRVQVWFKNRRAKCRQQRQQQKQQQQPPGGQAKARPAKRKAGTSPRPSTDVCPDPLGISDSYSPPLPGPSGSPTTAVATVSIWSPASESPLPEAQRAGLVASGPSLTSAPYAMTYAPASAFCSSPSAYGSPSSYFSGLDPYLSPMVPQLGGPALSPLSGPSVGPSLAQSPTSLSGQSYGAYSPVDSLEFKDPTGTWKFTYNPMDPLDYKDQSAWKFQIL
# ELF4, sequence (Q99607 whole entry): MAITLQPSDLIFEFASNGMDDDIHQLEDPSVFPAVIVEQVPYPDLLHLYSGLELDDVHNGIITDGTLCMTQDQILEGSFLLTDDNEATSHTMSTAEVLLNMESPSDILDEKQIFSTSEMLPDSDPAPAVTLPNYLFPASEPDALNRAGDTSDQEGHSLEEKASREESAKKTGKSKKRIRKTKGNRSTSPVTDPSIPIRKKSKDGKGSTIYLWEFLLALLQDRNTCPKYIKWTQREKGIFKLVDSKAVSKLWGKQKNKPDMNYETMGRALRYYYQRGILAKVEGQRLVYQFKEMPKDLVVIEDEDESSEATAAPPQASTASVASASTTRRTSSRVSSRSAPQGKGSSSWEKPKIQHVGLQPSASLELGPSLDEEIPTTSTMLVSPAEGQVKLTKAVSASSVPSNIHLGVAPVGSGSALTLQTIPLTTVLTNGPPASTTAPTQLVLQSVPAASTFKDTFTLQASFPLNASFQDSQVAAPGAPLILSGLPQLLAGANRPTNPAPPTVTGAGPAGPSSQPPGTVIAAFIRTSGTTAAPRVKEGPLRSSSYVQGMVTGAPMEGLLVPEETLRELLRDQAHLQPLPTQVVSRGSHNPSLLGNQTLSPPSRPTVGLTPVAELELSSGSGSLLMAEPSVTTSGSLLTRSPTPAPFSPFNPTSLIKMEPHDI
sequence,measurement,setting,value
ACTTCC,binding signal,FEV,"12.4 fold enrichment (6-mer frequency, TF over GST control)"
same,binding signal,ETV5,"8.86 fold enrichment (6-mer frequency, TF over GST control)"
same,binding signal,HSF1,"1.55 fold enrichment (6-mer frequency, TF over GST control)"
same,binding signal,SPIC,"8.15 fold enrichment (6-mer frequency, TF over GST control)"
same,binding signal,ELF4,"7.63 fold enrichment (6-mer frequency, TF over GST control)"
same,binding signal,ELK4,"6.63 fold enrichment (6-mer frequency, TF over GST control)"
same,binding signal,ETV2,"8.23 fold enrichment (6-mer frequency, TF over GST control)"
same,binding signal,ELF3,"7.67 fold enrichment (6-mer frequency, TF over GST control)"
same,binding signal,CRX,"1.21 fold enrichment (6-mer frequency, TF over GST control)"
same,binding signal,ETV1,"8.66 fold enrichment (6-mer frequency, TF over GST control)"
same,binding signal,ERF,"7.03 fold enrichment (6-mer frequency, TF over GST control)"
same,binding signal,ETV3L,"7.94 fold enrichment (6-mer frequency, TF over GST control)"
same,binding signal,ETS2,"8.81 fold enrichment (6-mer frequency, TF over GST control)"
same,binding signal,SPDEF,"8.64 fold enrichment (6-mer frequency, TF over GST control)"
same,binding signal,ETV7,"7.8 fold enrichment (6-mer frequency, TF over GST control)"
same,binding signal,ELF5,"12.5 fold enrichment (6-mer frequency, TF over GST control)"
same,binding signal,ETV3,"9.02 fold enrichment (6-mer frequency, TF over GST control)"
same,binding signal,ETV6,"10.9 fold enrichment (6-mer frequency, TF over GST control)"
